Source: the supplement of paper PMC6411743
± gives the standard deviation of the averaged measurements. Targets with the largest changes are over-represented here; the source holds about 5,400 in all.

Compound: Nc1nc2c(ncn2[C@@H]2O[C@H](COP(=O)(O)OP(=O)(O)OP(=O)(O)O)[C@@H](O)[C@H]2O)c(=O)[nH]1 [guanosine triphosphate]
Test: NP40-soluble protein abundance relative to vehicle (solubility fold change) (ratio); higher = more soluble protein in presence of GTP
Protocol: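 Solubility proteome profiling in Jurkat crude lysate. Lysate was treated with Mg-GTP (0.1-10 mM) for 10 min at room temperature and 3 min at 37 °C, then solubilised with 0.8% NP40 and benzonase, followed by ultracentrifugation. Proteins were quantified by TMT10 LC-MS/MS; the value is the NP40-soluble abundance relative to the NP40-processed vehicle, from 3 independent experiments.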

Sequence of UniProt Q9NPD3 (Q9NPD3 whole entry): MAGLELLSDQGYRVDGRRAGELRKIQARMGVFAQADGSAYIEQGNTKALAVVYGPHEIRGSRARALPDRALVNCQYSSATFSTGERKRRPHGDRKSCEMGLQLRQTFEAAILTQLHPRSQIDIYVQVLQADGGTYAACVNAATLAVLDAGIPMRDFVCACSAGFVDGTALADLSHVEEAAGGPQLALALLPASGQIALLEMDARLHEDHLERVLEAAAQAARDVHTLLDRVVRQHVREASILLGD
Sequence of UniProt Q9UQN3 (Q9UQN3 whole entry): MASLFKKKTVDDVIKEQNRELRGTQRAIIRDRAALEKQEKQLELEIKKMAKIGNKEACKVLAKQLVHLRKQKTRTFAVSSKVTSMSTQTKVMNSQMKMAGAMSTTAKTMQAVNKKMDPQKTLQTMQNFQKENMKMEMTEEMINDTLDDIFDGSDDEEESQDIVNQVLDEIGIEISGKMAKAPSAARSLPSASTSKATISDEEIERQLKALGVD
Sequence of UniProt Q96JM7 (Q96JM7 whole entry): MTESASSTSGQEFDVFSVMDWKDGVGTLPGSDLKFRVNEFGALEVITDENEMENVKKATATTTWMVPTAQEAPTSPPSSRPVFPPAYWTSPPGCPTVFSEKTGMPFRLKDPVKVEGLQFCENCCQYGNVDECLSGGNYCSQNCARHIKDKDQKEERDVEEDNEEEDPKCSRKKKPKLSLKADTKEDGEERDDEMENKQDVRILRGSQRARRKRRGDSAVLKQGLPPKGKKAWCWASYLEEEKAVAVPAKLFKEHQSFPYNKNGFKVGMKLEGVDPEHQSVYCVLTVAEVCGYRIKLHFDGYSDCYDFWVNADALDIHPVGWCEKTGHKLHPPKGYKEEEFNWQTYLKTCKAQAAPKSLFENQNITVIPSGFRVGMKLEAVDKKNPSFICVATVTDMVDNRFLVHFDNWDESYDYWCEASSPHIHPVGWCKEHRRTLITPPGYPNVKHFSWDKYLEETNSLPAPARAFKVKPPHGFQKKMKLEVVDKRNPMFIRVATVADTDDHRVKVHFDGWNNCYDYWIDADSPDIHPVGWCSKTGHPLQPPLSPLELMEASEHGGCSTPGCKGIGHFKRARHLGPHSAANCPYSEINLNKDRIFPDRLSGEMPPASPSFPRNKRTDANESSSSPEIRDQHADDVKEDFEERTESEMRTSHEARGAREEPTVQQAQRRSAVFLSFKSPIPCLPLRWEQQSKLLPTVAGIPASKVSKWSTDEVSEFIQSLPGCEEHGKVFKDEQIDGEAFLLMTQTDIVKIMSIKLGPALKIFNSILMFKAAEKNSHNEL
Sequence of UniProt Q9P2J5 (Q9P2J5 whole entry, looked up): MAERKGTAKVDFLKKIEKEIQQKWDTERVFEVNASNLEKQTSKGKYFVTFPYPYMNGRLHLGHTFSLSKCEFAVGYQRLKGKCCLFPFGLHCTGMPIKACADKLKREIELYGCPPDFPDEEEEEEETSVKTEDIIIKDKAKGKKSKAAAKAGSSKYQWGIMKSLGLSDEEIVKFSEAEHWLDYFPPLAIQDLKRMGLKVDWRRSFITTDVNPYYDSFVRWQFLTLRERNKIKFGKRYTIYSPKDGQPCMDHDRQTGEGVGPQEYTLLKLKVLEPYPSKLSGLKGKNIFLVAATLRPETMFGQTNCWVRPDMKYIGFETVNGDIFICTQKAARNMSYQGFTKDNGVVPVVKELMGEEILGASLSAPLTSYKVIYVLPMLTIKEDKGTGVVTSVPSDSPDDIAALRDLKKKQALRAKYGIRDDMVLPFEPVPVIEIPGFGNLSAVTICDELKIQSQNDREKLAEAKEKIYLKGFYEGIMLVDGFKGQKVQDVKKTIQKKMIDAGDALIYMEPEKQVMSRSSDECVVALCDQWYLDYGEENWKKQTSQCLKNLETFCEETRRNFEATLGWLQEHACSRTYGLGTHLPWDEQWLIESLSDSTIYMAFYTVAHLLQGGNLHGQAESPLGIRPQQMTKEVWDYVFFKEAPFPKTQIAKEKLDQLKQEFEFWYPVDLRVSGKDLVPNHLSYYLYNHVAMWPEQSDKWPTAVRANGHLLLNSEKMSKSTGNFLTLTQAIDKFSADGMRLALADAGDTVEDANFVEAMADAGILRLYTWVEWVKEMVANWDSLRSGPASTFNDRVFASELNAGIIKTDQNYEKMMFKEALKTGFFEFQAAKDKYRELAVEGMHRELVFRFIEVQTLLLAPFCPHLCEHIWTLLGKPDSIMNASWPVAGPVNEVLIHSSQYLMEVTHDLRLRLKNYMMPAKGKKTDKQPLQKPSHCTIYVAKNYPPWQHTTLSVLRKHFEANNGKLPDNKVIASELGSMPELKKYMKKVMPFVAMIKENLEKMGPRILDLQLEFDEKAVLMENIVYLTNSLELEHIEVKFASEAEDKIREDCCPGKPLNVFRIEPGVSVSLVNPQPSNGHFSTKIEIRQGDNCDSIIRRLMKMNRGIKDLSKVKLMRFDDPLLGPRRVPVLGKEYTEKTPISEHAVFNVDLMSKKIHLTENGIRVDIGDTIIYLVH
Sequence of UniProt Q9H0A0 (Q9H0A0 whole entry): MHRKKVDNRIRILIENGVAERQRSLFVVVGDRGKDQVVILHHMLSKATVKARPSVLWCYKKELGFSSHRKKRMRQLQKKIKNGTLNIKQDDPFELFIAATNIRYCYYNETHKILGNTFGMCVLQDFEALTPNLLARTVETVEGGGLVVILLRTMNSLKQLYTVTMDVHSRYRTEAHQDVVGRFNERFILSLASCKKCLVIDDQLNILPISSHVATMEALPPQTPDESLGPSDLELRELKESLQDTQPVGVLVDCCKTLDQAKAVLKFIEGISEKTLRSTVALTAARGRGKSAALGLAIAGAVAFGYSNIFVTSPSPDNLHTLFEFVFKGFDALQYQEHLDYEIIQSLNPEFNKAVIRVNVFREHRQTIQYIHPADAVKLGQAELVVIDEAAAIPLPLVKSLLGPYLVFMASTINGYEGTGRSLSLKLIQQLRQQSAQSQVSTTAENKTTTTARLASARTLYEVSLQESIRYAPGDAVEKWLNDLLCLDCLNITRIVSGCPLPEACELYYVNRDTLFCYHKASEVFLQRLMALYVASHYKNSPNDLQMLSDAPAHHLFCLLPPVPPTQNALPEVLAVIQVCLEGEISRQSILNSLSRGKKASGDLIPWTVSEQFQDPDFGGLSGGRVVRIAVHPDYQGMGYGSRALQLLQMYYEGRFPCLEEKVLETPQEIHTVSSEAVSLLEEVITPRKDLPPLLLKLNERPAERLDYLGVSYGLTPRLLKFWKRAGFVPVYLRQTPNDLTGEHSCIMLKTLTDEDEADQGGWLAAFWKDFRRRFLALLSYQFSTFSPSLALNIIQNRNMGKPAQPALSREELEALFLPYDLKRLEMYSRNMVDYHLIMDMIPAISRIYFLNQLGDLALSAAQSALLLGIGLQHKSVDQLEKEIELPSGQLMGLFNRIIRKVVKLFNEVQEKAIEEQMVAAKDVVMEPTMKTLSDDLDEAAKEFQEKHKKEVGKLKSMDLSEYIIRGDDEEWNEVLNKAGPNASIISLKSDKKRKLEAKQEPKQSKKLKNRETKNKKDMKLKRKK

Target	NP40-soluble protein abundance (concentration: 0.1mM)	NP40-soluble protein abundance (concentration: 0.5mM)	NP40-soluble protein abundance (concentration: 1mM)	NP40-soluble protein abundance (concentration: 2mM)	NP40-soluble protein abundance (concentration: 4mM)	NP40-soluble protein abundance (concentration: 6mM)	NP40-soluble protein abundance (concentration: 8mM)	NP40-soluble protein abundance (concentration: 10mM)
NAT10 (UniProt Q9H0A0)	1.07 ± 0.065	1.04 ± 0.061	1.02 ± 0.063	1.07 ± 0.065	1.2 ± 0.079	1.31 ± 0.085	1.37 ± 0.077	1.59 ± 0.11
UniProt Q96JM7|Q96JM7-2	1.13 ± 0.15	1.14 ± 0.016	1.08 ± 0.16	1.13 ± 0.078	1.1 ± 0.2	1.23 ± 0.031	1.11 ± 0.056	1.15 ± 0.073
EXOSC4 (UniProt Q9NPD3)	1.07 ± 0.061	0.988 ± 0.057	0.996 ± 0.015	0.994 ± 0.11	1.12 ± 0.023	1.12 ± 0.095	1.11 ± 0.089	1.16 ± 0.054
CHMP2B (UniProt Q9UQN3)	0.905 ± 0.051	0.909 ± 0.092	0.989 ± 0.079	0.931 ± 0.15	0.938 ± 0.12	0.967 ± 0.14	0.953 ± 0.085	0.932 ± 0.11
LARS (UniProt Q9P2J5)	1.05 ± 0.078	1.13 ± 0.15	1.07 ± 0.18	1.17 ± 0.26	1.2 ± 0.26	1.21 ± 0.28	1.16 ± 0.24	1.09 ± 0.23
